# Experimental data taken from the supplement of paper PMC8728848.
# This excerpt belongs to a sample that is enriched for the strongest signals.
# B1: NanH (Corynebacterium diphtheriae), C6JSW6 (protein)
# chain: MYSSNRTYSRAILGLSAVLTLSFTSLVAPVNAEEPETVVPATAELEGEVAATLPSAETGLLDAAPPKPVARGAAGDLQLPAVNEKEVFEEGRVIRAPEPDQSRCYRIPALVTAKNGDLLLAFDNRYGGGDGAKTWCRDAPYENMKRINRQNMQTDIQLYRSVDNGQSFEDFGYIAQGTADVRELSYTDPALVTDRTTGKIFAFFVRAYDYRVGQSSAGFNEGDVEAEIQKRDVQDTVVVESLDGGQTWGNMRLLSALTAKVSSISTGDTIFDGRGRFVTSGAGIQLQYGEHAGRLIVPISVDIDPKDSAKFINLAIYSDDHGQTWQAGIGTAGGAGFSGDVSKIVELSDGRLMMSSKDNDKPRWVSYSEDQGENWSTPKRKIIAPPQHPEKHNTGINVGLIRAYPNAPENSAAARVLLYSAPIDQRYSHKHTEDGRNNGWVMGSCDDGKTWSFGRQIEKNRFQYSSMTVMSDGNIGMVYESGDFSTGMNLKFAKFNMAWLGADCHSNEALGLTGDIDKEIVEAQEKAAEATKEAQEAAEKVQKLTEELAAARKENDELKNQVKGFKEAVGDLANEAEDLADKVFKLETAVTEAKEKATVAEKAASDAVTQLQKAESIAEEQKAKAESAAAEAQALREKLERLEGSILTVKENPEAEEIADLSSTAKDAADAARRAATDANGALSGQKQDEEKPAMGLMGILKVLAGIIPLVAIIATIFQTFRLPFNIPGMR
# Legend:
# Test in all cases: glycan array binding signal (z-score within array); higher = stronger binding
# Conditions in all cases: glycan notation: IUPAC condensed, linker removed
# [1] = molecular target: Fuc(a1-2)Gal(b1-4)GlcNAc(b1-2)Man(a1-3)[Fuc(a1-2)Gal(b1-4)GlcNAc(b1-2)Man(a1-6)]Man(b1-4)GlcNAc(b1-4)[Fuc(a1-6)]GlcNAc
# Procedure, shortened: (§1)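 Glycan array data were curated from 3228 arrays in the Consortium for Functional Glycomics database and kept only where the protein sequence was available. Glycan names were converted to IUPAC-condensed notation, and columns mapping to the same glycan were averaged. The binding signal is a within-array Z-score, averaged across arrays of the same protein sequence at different concentrations or buffers and across linkers. Negative Z-scores can be read as non-binding.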
# [2] = molecular target: Fuc(a1-2)Gal(b1-4)[Fuc(a1-3)]GlcNAc(b1-3)GalNAc
# Procedure, shortened: as §1
# [3] = molecular target: Fuc(a1-2)Gal6S(b1-4)GlcNAc
# Procedure, shortened: as §1
# [4] = molecular target: Fuc(a1-2)[Gal(a1-3)]Gal(b1-3)GlcNAc(b1-2)Man(a1-3)[Fuc(a1-2)[Gal(a1-3)]Gal(b1-3)GlcNAc(b1-2)Man(a1-6)]Man(b1-4)GlcNAc(b1-4)[Fuc(a1-6)]GlcNAc
# Procedure, shortened: as §1
# [5] = molecular target: Fuc(a1-2)[Gal(a1-3)]Gal(b1-4)[Fuc(a1-3)]GlcNAc(b1-3)GalNAc
# Procedure, shortened: as §1
# [6] = molecular target: Fuc(a1-2)[GalNAc(a1-3)]Gal(b1-4)GlcNAc(b1-3)Gal(b1-4)GlcNAc
# Procedure, shortened: as §1
# [7] = molecular target: Gal(a1-2)Gal
# Procedure, shortened: as §1
# [8] = molecular target: Gal(b1-2)Gal
# Procedure, shortened: as §1
# [9] = molecular target: Gal(b1-3)GalNAc(a1-3)[Fuc(a1-2)]Gal(b1-4)Glc
# Procedure, shortened: as §1
# [10] = molecular target: Gal(b1-3)GlcNAc(b1-3)Gal(b1-4)Glc
# Procedure, shortened: as §1
# [11] = molecular target: Gal(b1-3)GlcNAc(b1-3)GalNAc
# Procedure, shortened: as §1
# [12] = molecular target: Gal(b1-3)[Fuc(a1-4)]GlcNAc(b1-2)Man(a1-3)[Gal(b1-3)[Fuc(a1-4)]GlcNAc(b1-2)Man(a1-6)]Man(b1-4)GlcNAc(b1-4)[Fuc(a1-6)]GlcNAc
# Procedure, shortened: as §1
# [13] = molecular target: Gal(b1-3)[Fuc(a1-4)]GlcNAc(b1-3)Gal(b1-3)[Fuc(a1-4)]GlcNAc
# Procedure, shortened: as §1
# [14] = molecular target: Gal(b1-4)Gal
# Procedure, shortened: as §1
# [15] = molecular target: Gal(b1-4)GlcNAc(b1-6)Gal(b1-4)GlcNAc
# Procedure, shortened: as §1
# [16] = molecular target: Gal3S(b1-4)Glc6S
# Procedure, shortened: as §1
# [17] = molecular target: Gal3S(b1-4)[Fuc(a1-3)]Glc6S
# Procedure, shortened: as §1
# [18] = molecular target: GalNAc(a1-3)Fuc(a1-2)Gal(b1-4)GlcNAc(b1-3)[GalNAc(a1-3)Fuc(a1-2)Gal(b1-4)GlcNAc(b1-6)]GalNAc
# Procedure, shortened: as §1
# [19] = molecular target: GalNAc(b1-3)Gal
# Procedure, shortened: as §1
# [20] = molecular target: GalNAc(b1-4)GlcNAc(b1-2)Man(a1-3)[GalNAc(b1-4)GlcNAc(b1-2)Man(a1-6)]Man(b1-4)GlcNAc(b1-4)GlcNAc
# Procedure, shortened: as §1
# [21] = molecular target: Glc(a1-4)Glc
# Procedure, shortened: as §1
# [22] = molecular target: GlcA(b1-3)Gal
# Procedure, shortened: as §1
# [23] = molecular target: GlcNAc(a1-4)Gal(b1-4)GlcNAc(b1-3)Gal(b1-4)GlcNAc
# Procedure, shortened: as §1
# [24] = molecular target: GlcNAc(a1-4)Gal(b1-4)GlcNAc(b1-3)Gal(b1-4)GlcNAc(b1-3)Gal(b1-4)GlcNAc
# Procedure, shortened: as §1
# [25] = molecular target: GlcNAc(a1-4)Gal(b1-4)GlcNAc(b1-3)Gal(b1-4)[Fuc(a1-3)]GlcNAc(b1-3)Gal(b1-4)[Fuc(a1-3)]GlcNAc
# Procedure, shortened: as §1
# [26] = molecular target: GlcNAc(b1-4)Gal(b1-4)GlcNAc
# Procedure, shortened: as §1
# [27] = molecular target: Kdn(a2-3)Gal(b1-4)[Fuc(a1-3)]GlcNAc
# Procedure, shortened: as §1
# [28] = molecular target: Man(a1-2)Man(a1-3)[Man(a1-2)Man(a1-6)]Man(a1-6)[Man(a1-2)Man(a1-2)Man(a1-3)]Man
# Procedure, shortened: as §1
# [29] = molecular target: Man(a1-2)Man(a1-3)[Man(a1-6)]Man(a1-6)[Man(a1-2)Man(a1-3)]Man(b1-4)GlcNAc(b1-4)GlcNAc
# Procedure, shortened: as §1
# [30] = molecular target: Man(a1-3)[Man(a1-6)]Man
# Procedure, shortened: as §1
binder,measurement,setting,value
B1,glycan array binding signal (z-score),[1],1.01
same,glycan array binding signal (z-score),[2],3.22
same,glycan array binding signal (z-score),[3],0.001
same,glycan array binding signal (z-score),[4],1.3
same,glycan array binding signal (z-score),[5],-0.377
same,glycan array binding signal (z-score),[6],0.149
same,glycan array binding signal (z-score),[7],-1.72
same,glycan array binding signal (z-score),[8],2.93
same,glycan array binding signal (z-score),[9],1.05
same,glycan array binding signal (z-score),[10],-1.28
same,glycan array binding signal (z-score),[11],-1.71
same,glycan array binding signal (z-score),[12],2.84
same,glycan array binding signal (z-score),[13],-0.787
same,glycan array binding signal (z-score),[14],-1.5
same,glycan array binding signal (z-score),[15],1.11
same,glycan array binding signal (z-score),[16],-0.269
same,glycan array binding signal (z-score),[17],-0.594
same,glycan array binding signal (z-score),[18],0.818
same,glycan array binding signal (z-score),[19],-1.91
same,glycan array binding signal (z-score),[20],3.38
same,glycan array binding signal (z-score),[21],-0.111
same,glycan array binding signal (z-score),[22],2.74
same,glycan array binding signal (z-score),[23],3.02
same,glycan array binding signal (z-score),[24],-1.05
same,glycan array binding signal (z-score),[25],3.97
same,glycan array binding signal (z-score),[26],-0.683
same,glycan array binding signal (z-score),[27],-0.213
same,glycan array binding signal (z-score),[28],3.74
same,glycan array binding signal (z-score),[29],-0.263
same,glycan array binding signal (z-score),[30],-0.151
